# Screening data from PubChem BioAssay.
# A selection: hits, their analogues and other compounds. The true share with any hit is near 2.8%.
# Pol kappa inh = DNA polymerase kappa (human) inhibition. Q9UBT6. purified Pol kappa, fluorescent DNA synthesis assay, 10 min. Potency, µM (titrated, usually from 107 µM), for inactives: at the highest dose activity, negative = inhibition, most hits filed as inhibitors. actives 0.53% (n = 400,000). AID 588579; note: potency is the fitted concentration of half-maximal effect; % is set by controls: 0 for no effect and ±100 for the full control effect
# Target sequence (Q9UBT6 whole entry, looked up): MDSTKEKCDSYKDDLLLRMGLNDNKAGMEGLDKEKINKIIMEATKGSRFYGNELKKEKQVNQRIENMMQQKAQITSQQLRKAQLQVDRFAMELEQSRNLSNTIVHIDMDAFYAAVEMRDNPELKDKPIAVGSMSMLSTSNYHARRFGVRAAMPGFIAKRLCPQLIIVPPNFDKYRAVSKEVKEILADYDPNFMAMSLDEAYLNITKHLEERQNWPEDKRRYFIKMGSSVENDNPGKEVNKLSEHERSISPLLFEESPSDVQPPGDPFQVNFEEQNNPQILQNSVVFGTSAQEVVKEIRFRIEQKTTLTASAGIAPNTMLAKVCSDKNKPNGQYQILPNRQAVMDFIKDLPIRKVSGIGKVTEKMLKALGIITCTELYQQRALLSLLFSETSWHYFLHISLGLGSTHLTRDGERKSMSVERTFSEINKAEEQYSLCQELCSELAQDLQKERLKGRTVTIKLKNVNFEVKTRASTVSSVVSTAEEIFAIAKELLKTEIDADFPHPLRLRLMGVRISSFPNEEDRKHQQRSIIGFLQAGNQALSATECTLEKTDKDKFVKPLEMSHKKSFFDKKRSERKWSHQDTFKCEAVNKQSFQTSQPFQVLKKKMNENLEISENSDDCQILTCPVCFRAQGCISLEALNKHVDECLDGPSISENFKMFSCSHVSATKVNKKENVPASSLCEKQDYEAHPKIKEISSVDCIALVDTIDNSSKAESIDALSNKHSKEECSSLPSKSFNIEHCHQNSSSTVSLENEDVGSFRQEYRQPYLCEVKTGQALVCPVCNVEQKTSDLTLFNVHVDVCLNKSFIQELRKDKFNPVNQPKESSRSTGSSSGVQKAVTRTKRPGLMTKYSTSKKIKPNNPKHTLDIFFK
#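 Activity was followed as the change in fluorescence between reads at 0 and 10 min after starting the reaction with 50 nM substrate. Beforehand, 10 nM polymerase had been preincubated with compound for 15 min at room temperature.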
# Pol beta inh = DNA polymerase beta (human) inhibition | P06746 | Pol beta primer extension/strand displacement, fluorescence kinetic | Potency, µM (titrated, usually from 114 µM), for the others: at the top dose activity change, negative = inhibition, usual class: inhibitors | actives 1.3% (n = 340,000) | AID 485314; note: potency is the fitted concentration of half-maximal effect; % is set by controls: 0 for no effect and ±100 for the full control effect
#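 10 nM enzyme + cpd, 15 min RT; start with substrate 50 nM final; read 0 min and after 10 min RT. Corrected, normalized data; 4-parameter Hill curve fit.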
# WRN inhibitor = WRN helicase (human) inhibition. Q14191. Potency, µM (doses to about 114 µM), for inactives: at the top dose activity change, negative = inhibition, usual class: inhibitors. actives 0.46% (n = 360,000). WRN helicase unwinding, fluorescent forked duplex, kinetic; note: potency is the fitted concentration of half-maximal effect; % is set by controls: 0 for no effect and ±100 for the full control effect; nearly all actives have a fitted effect of over 55% in size
#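 Kinetic red-fluorescence monitoring (525/598 nm) tracks WRN helicase activity after 100 nM fluorophore-quencher forked duplex and 2 mM ATP are added to 20 nM enzyme pretreated 15 min at room temperature with compound.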
# POLI inh = blocks human DNA polymerase iota activity; Potency, µM (titrated, usually from 115 µM), without a hit: top-dose activity, negative = inhibition, usual class: inhibitors; actives 1% (n = 390,000); Pol iota fluorescent replication assay, 10 min; Q9UNA4; note: potency is the fitted concentration of half-maximal effect
#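 Fluorescent replication assay read twice, at 0 min and 10 min after adding 50 nM (final) substrate. Enzyme (10 nM) and compounds were first incubated 15 min at room temperature; enzyme-free buffer wells were negative controls.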
# POLH inh = inhibitors of human DNA polymerase eta; Q9Y253; recombinant Pol eta, fluorescent DNA replication assay; Potency, µM (top dose mostly 114 µM), without a hit: at the highest dose activity change, negative = inhibition, most hits filed as inhibitors; actives 1.2% (n = 390,000); AID 588591; note: potency is the fitted concentration of half-maximal effect; % is set by controls: 0 for no effect and ±100 for the full control effect
#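 Fluorescent replication assay: 50 nM final substrate added after a 15 min room-temperature compound preincubation with 10 nM enzyme. Signal taken at 0 min and again at 10 min.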
# PI5P4Ka inh = inhibitors of human PI5P4K alpha; P48426; PI5P4Kalpha enzyme, ADP-Glo luminescence, 60 min; hits give low values; max response, %; actives 1.2% (n = 330,000); active = max response of -50% or lower; inconclusive = between -30% and -50%; inactive = -30% or higher; note: value at the top dose of about 77 µM; % is set by controls: 0 for no effect and ±100 for the full control effect
#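 Quantitative HTS of the MLSMR library against PI5P4Kalpha with substrate. ATP added last at 5 microM final; room temperature, 60 minutes. Remaining ATP depleted, ADP converted and read as luminescence.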
# An asterisk follows results filed as active; u = inconclusive; x = no result shown; [ ] = remark or other dose. Unless noted, calls come from the whole dose curve; as a rule, active = well fitted curve in the direction sought with a large enough effect; inconclusive = small, poorly fitted or top-dose-only effect, or another doubt; inactive = no such curve, though single readings can be large; an effect the other way counts as inactive or inconclusive.
SMILES,Pol kappa inh,Pol beta inh,WRN inhibitor,POLI inh,POLH inh,PI5P4Ka inh
COc1cc(OC)c2c(-c3ccccc3)cc(=O)oc2c1C(CC(=O)N1CCCC1)c1ccc2c(c1)OCO2 (stereo unspecified),u,50µM*,-12%,79µM*,2%,-9
COc1ccc(CCNC(=O)c2c[nH]n3c(=O)c(Cc4ccccc4Cl)c(C)nc23)cc1OC,6%[60.1 µM],79µM*,x,-18%,x,x
CC/C=C\[C@H](O)[C@H](O)C1=C(C)C(=O)[C@]2(O1)C(=O)N[C@@](OC)(C(=O)c1ccccc1)C2O (stereo partly specified),u,35µM*,0%,u,1%,0
Cc1cn(C2OC(COC(=O)c3ccccc3)C(OC(=O)c3ccccc3)C2OC(=O)c2ccccc2)c(=O)[nH]c1=O (stereo unspecified),6%,21%,-2%,16%,5%,x
O=c1ccc(C(F)(F)F)cn1Cc1cc(=O)n2cc(Br)ccc2n1,u,13µM*,-6%,u,-2%,u
CC(NC(=O)COC(=O)c1cc([N+](=O)[O-])ccc1N1CCOCC1)c1ccc(F)cc1 (stereo unspecified),u,x,-8%[11.6 µM],u,56µM*,u
C[n+]1c2n(c3ccccc31)N=C(c1ccc(Br)cc1)CS2,-7%,1%,-14%,25µM*,-9%,x
CCN1CCN(Cc2ccc(NC(=O)c3cc(NC(=O)c4ccno4)cc(OC)c3)cc2C(F)(F)F)CC1,7%,3%,6%,-10%,-2%,-3
CC(C)(C)c1cc(-c2csc(Nc3ccccc3)[n+]2Cc2ccc(C(=O)O)cc2)cc(C(C)(C)C)c1O,0%,-18%,u,u,32µM*,-10
CO[C@H]1/C=C\O[C@@]2(C)Oc3c(C)c(O)c4c(O)c(c(C=NN5CCN(C6CCCC6)CC5)c(O)c4c3C2=O)NC(=O)C(C)=CC=C[C@H](C)[C@H](O)[C@@H](C)[C@@H](O)[C@@H](C)[C@H](OC(C)=O)[C@H]1C,-15%,x,x,5%,x,x
Cc1nnc(SCC(=O)NCc2ccccc2F)c2nn(-c3ccc(Cl)cc3)c(C)c12,-1%[60.1 µM],u,x,71µM*,u,x
COc1cc(/C=C2\SC(=O)N(c3ccccc3Cl)C2=O)cc([N+](=O)[O-])c1O,-12%,89µM*,-16%[11.6 µM],u,56µM*,-53*
Cc1c(C(=O)NCc2ccccc2Br)oc2c1-c1[nH]ncc1CC2,0%,-28%,x,34%,3%,x
NC(=O)C(CC(=O)O)NC(=O)[C@@H]1CCCCNc2c(I)cc([N+](=O)[O-])cc2C(=O)N[C@@H](CO)C(=O)NCC(=O)N1 (stereo partly specified),x,35µM*,x,x,x,x
O=C(O)c1cccc(-c2ccc(/C=N/Nc3ccc([N+](=O)[O-])cc3)o2)c1,-19%,-26%,u,-19%,u,-21
CC1(C)[C@@H](O)CC[C@]2(C)C3C(O)C=C4[C@H]5C[C@@](C)(CO)CC[C@]5(C)CC[C@]4(C)[C@]3(C)CC[C@@H]12 (stereo partly specified),-9%,0%,-1%,29%,u,-62*
Cc1cc(C)cc(-n2c3nc4ccccc4nc3c3c(=O)n(Cc4ccco4)cnc32)c1,-11%,35µM*,-11%,2%,u,-29
CCn1c(CC(=O)Nc2ccccc2F)nnc1SCC(=O)Nc1nncs1,-8%,28%,2%,146%,-7%,-6
COc1ccc(NC2CCCN(C(=O)CCN3CCOCC3)C2)cc1 (stereo unspecified),-2%,4%,4%,79µM*,-3%,-8
COc1ccc(CCCc2nnc(SCC(=O)Nc3cc(F)ccc3C)o2)cc1,-1%,0%,x,9%,-19%,x
CCCN(CCC)CCNC(=O)c1sc2nc3n(c(=O)c2c1C)CCCCC3,-5%,-11%,x,73%,5%,x
O=c1c(O)c(-c2ccccc2)oc2cccc(O)c12,-13%[60.1 µM],x,x,x,x,x
CCN(CC)c1ccc2cc(-c3nc4ccccc4[nH]3)c(=O)oc2c1,-4%,u,-19%,29%,u,-9
CC(=O)Nc1ccc(S(=O)(=O)Oc2cccc(/C=C3\SC(N)=NC3=O)c2)cc1,8%,-7%,79µM*,62%,-1%,u
O=C(/C=C/c1ccc(Br)o1)OCc1nc2ccsc2c(=O)[nH]1,10µM*,x,14µM*,10µM*,0.79µM*,-67*
SMILES,Pol kappa inh,Pol beta inh,WRN inhibitor,POLI inh,POLH inh,PI5P4Ka inh
CC1CCC/C(=C\Nc2ccc3c(c2)OCO3)C1=O (stereo unspecified),-5%,33%,4%,12%,5%,-16
CC(N=Cc1cccc(O)c1O)c1ccccc1 (stereo unspecified),13µM*,2.5µM*,32µM*,8.9µM*,u,x
Cc1ccc(C(=O)OCc2cc(=O)n3nc(-c4cccs4)sc3n2)cc1,u,18µM*,x,u,89µM*,x
Cc1ccc(-c2nc(N)s[n+]2-c2ccccc2)cc1,4%,2%,-5%,10%,-18%,-80*
COc1ccc(NC(=O)C2CCCN(c3ncnc4c3nc3n4CCCCC3)C2)c(OC)c1 (stereo unspecified),-1%,8%,x,18%,-8%,x
O=C(OCCOCCN=C1NS(=O)(=O)c2ccccc21)c1ccccc1Br,-3%,12%,-1%,-14%,-3%,0
CCc1ccc(NC(=O)Cn2nnc(C(=O)NCCc3ccccc3)c2N)cc1,-11%,-1%,x,-11%,-19%,x
O=C(N/N=C/c1cc(Br)c(Br)o1)C(O)c1ccccc1 (stereo unspecified),-39%,22µM*,u,u,50µM*,-14
Cc1ccc(N2CCN(S(=O)(=O)c3cccc4ccccc34)CC2)cc1Cl,4%,1%,x,19%,-8%,x
O=C(Cc1ccc(-n2cccc2)cc1)N1CCc2ccccc21,-35%,22µM*,-8%,u,u,-23
CC(=O)NC(c1cccc(F)c1)c1nc(-c2ccc(N(C)C)cc2)cs1 (stereo unspecified),x,x,-3%,x,x,0
O=[N+]([O-])c1ccc(Cl)c(S(=O)(=O)Nc2ccc(-c3ccc(N4CCCC4)nn3)cc2)c1,-9%,x,-6%[11.6 µM],u,45µM*,-29
CCN(CC)C(=O)CC(c1ccc(N(C)C)cc1)c1c(OC)cc(OC)c2ccc(=O)oc12 (stereo unspecified),-9%,-1%,8%,u,0%,1
CCc1nnc(SCCSc2nnc(CC)n2N)n1N,-2%,-8%,-9%,8%,0%,6
NC(=O)c1ccc(Oc2ccc3ccc(=O)oc3c2)c([N+](=O)[O-])c1,u,u,-15%[11.6 µM],u,28µM*,u
O=C(COCc1cc(-c2ccc3c(c2)OCO3)on1)N1CCN(c2ccc(F)cc2)CC1,-1%,13%,0%,79µM*,-4%,-8
CCCN1CNc2c(c(=O)[nH]c(=S)n2CCc2ccc(Cl)c(Cl)c2)C1,-1%,x,x,-12%,x,x
